Source: PubChem BioAssay AID2810 (NMMLSC, 2010)
About 65 (5%) of roughly 1,200 compounds were called active. The sample holds actives, similar compounds and a random draw of the others, so the mix is not that of the screen.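 The calls were made as follows: active = at either tested dose, response and 90th-percentile vesicle-stain brightness of CD8 cells under set limits and under 9% cells vesicle-bound; inactive = the rest.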

Assay: modulators of CD8 T cell-vesicle binding, confirmation, cherry-picked primary hits, two concentrations (AID 2810);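 also: lower values mean blocking of vesicle binding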;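 as to percent response (vesicle binding): ratio of mean FL2 vesicle stain of CD8+ cells to that row's control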
Settings: 2C CD8+ T cell-vesicle binding, flow cytometry; for double positive events: CD8+/vesicle+ events
[1] = at 15.4 µM, stronger effect = lower value

With `COc1ccc([C@H]2CC(=O)C=C(c3cc(F)ccc3OC)C2)cc1` the double positive events (at 7.7 µM) was 19.1%, the double positive events [1] was 16.3% and the percent response (vesicle binding) [1] was 198% (inactive). For the same compound, the percent response (vesicle binding) (response, at 7.7 µM) was 138%.
With `CCOC(=O)c1c(NC(=O)CN2C(=O)NC3(CCC(C)CC3)C2=O)sc(C)c1-c1ccc(C)cc1` (configuration not stated) the double positive events (at 7.7 µM) was 33.5%, the double positive events [1] was 23.6% and the percent response (vesicle binding) [1] was 559% (inactive). For the same compound, the percent response (vesicle binding) (response, at 7.7 µM) was 363%.
With `Cc1ccc(CN2CC(=O)N3[C@H]4c5cc(C)ccc5OC[C@@H]4[C@H](c4ccccc4)[C@]3(C)C2=O)cc1` the double positive events (at 7.7 µM) was 8.3%, the double positive events [1] was 11.2% and the percent response (vesicle binding) [1] was 109% (inactive). The percent response (vesicle binding) (response, at 7.7 µM) was 231%.
With `COc1ccc(C2=CC(=O)C[C@H](c3ccc4c(c3)OCO4)C2)cn1` the double positive events (at 7.7 µM) was 9.9%, the double positive events [1] was 4.4% and the percent response (vesicle binding) [1] was 35.6% (active). For the same compound, the percent response (vesicle binding) (response, at 7.7 µM) was 132%.
With `NC(=O)C1CCN(c2nc(-c3cc4ccccc4o3)cs2)CC1` the double positive events (at 7.7 µM) was 28.4%, the double positive events [1] was 8% and the percent response (vesicle binding) [1] was 128% (inactive). For the same compound, the percent response (vesicle binding) (response, at 7.7 µM) was 459%.
In the case of `CCN1CCN(c2ccc(S(=O)(=O)N3CCCCC3)cc2NC(=O)c2cccc(C)c2[N+](=O)[O-])CC1`, the double positive events (at 7.7 µM) is reported as 31.1%, the double positive events [1] is reported as 37.1% and the percent response (vesicle binding) [1] is reported as 238% (inactive). For the same compound, the percent response (vesicle binding) (response, at 7.7 µM) was 406%.
For `Cc1ccc(C(=O)NC2CCCc3c2cnn3-c2ccc(F)cc2F)cn1` (configuration not stated), the double positive events (at 7.7 µM) was 33.7%, the double positive events [1] was 15% and the percent response (vesicle binding) [1] was 329% (inactive). The percent response (vesicle binding) (response, at 7.7 µM) was 658%.
With `COc1ccc(NC(=O)Nc2c(O)ccc3ccccc23)cc1` the double positive events (at 7.7 µM) was 5.2%, the double positive events [1] was 17.7% and the percent response (vesicle binding) [1] was 132% (inactive). It also gave a percent response (vesicle binding) (response, at 7.7 µM) of 173%.
In the case of `COc1ccc2nc(SCC(=O)Nc3ccc4c(c3)OCCO4)[nH]c2c1`, the double positive events (at 7.7 µM) is reported as 10.5%, the double positive events [1] is reported as 19.8% and the percent response (vesicle binding) [1] is reported as 168% (inactive). The percent response (vesicle binding) (response, at 7.7 µM) was 164%.
With `O=C(c1ccc(Cn2c(=S)[nH]c3ccccc3c2=O)cc1)N1CCN(c2ccccn2)CC1` the double positive events (at 7.7 µM) was 8.9%, the double positive events [1] was 7% and the percent response (vesicle binding) [1] was 222% (inactive). It also gave a percent response (vesicle binding) (response, at 7.7 µM) of 465%.
For `COc1ccc(NC(=O)CN2CCN(S(=O)(=O)c3ccc(Cl)cc3)CC2)cc1`, the double positive events (at 7.7 µM) was 31.1%, the double positive events [1] was 12% and the percent response (vesicle binding) [1] was 124% (inactive). It also gave a percent response (vesicle binding) (response, at 7.7 µM) of 164%.
With `CCOC(=O)C1(Cc2cccc(OC)c2)CCN(Cc2ccc3c(c2)OCCO3)CC1` the double positive events (at 7.7 µM) was 13%, the double positive events [1] was 17.1% and the percent response (vesicle binding) [1] was 114% (inactive). For the same compound, the percent response (vesicle binding) (response, at 7.7 µM) was 148%.
With `CC(=O)COc1ccc2c(-c3ccccc3)cc(=O)oc2c1` the double positive events (at 7.7 µM) was 10.8%, the double positive events [1] was 8.7% and the percent response (vesicle binding) [1] was 123% (inactive). It also gave a percent response (vesicle binding) (response, at 7.7 µM) of 165%.
For `NC(=O)CCS(=O)(=O)CCN1CCN(S(=O)(=O)c2ccc3c(c2)CCC3)CC1`, the double positive events (at 7.7 µM) was 17.1%, the double positive events [1] was 7.7% and the percent response (vesicle binding) [1] was 43.5% (active). For the same compound, the percent response (vesicle binding) (response, at 7.7 µM) was 183%.
With `O=C(/C=C/c1ccccc1)OCC(=O)c1ccc[nH]1` the double positive events (at 7.7 µM) was 14.3%, the double positive events [1] was 30.2% and the percent response (vesicle binding) [1] was 439% (inactive). It also gave a percent response (vesicle binding) (response, at 7.7 µM) of 424%.
In the case of `CCn1c(=O)cc(SCC(=O)N2CCN(c3ccccc3F)CC2)c2ccccc21`, the double positive events (at 7.7 µM) is reported as 17%, the double positive events [1] is reported as 19.6% and the percent response (vesicle binding) [1] is reported as 78.7% (inactive). It also gave a percent response (vesicle binding) (response, at 7.7 µM) of 247%.
For `O=C(Nc1nnc(C2=COCCO2)o1)C1CCCCC1`, the double positive events (at 7.7 µM) was 47.3%, the double positive events [1] was 23% and the percent response (vesicle binding) [1] was 200% (inactive). It also gave a percent response (vesicle binding) (response, at 7.7 µM) of 280%.
In the case of `O=C(NCC(=O)N1CCN(C(=O)c2ccccc2)CC1)c1ccccc1`, the double positive events (at 7.7 µM) is reported as 13.6%, the double positive events [1] is reported as 10.6% and the percent response (vesicle binding) [1] is reported as 148% (inactive). For the same compound, the percent response (vesicle binding) (response, at 7.7 µM) was 158%.
In the case of `COc1cc(CNCc2cccnc2)ccc1OCC(=O)NC1CCCCC1`, the double positive events (at 7.7 µM) is reported as 18.4%, the double positive events [1] is reported as 5.7% and the percent response (vesicle binding) [1] is reported as 32.6% (active). The percent response (vesicle binding) (response, at 7.7 µM) was 303%.
With `Cc1ccc(CSc2ccc(S(=O)(=O)N3CCCC3)cn2)cc1` the double positive events (at 7.7 µM) was 8.3%, the double positive events [1] was 18% and the percent response (vesicle binding) [1] was 92.4% (inactive). It also gave a percent response (vesicle binding) (response, at 7.7 µM) of 237%.
With `COc1ccc(F)c(CN2CCC(n3nccc3NC(=O)C3CCOC3)CC2)c1` (configuration not stated) the double positive events (at 7.7 µM) was 29.1%, the double positive events [1] was 10.9% and the percent response (vesicle binding) [1] was 235% (inactive). It also gave a percent response (vesicle binding) (response, at 7.7 µM) of 538%.
With `CCn1c(=O)cc(SCC(=O)N(C)Cc2ccccc2)c2ccccc21` the double positive events (at 7.7 µM) was 24.8%, the double positive events [1] was 14% and the percent response (vesicle binding) [1] was 193% (inactive). The percent response (vesicle binding) (response, at 7.7 µM) was 224%.
In the case of `O=C(N/N=C/c1cccc(OCc2ccccc2)c1)c1ccc(Br)cc1`, the double positive events (at 7.7 µM) is reported as 9.6%, the double positive events [1] is reported as 0.9% and the percent response (vesicle binding) [1] is reported as 36% (active). The percent response (vesicle binding) (response, at 7.7 µM) was 128%.
For `O=C(CN1C(=O)C2CCCN2C(=O)c2ccccc21)Nc1ccccc1-n1cccc1` (configuration not stated), the double positive events (at 7.7 µM) was 5.8%, the double positive events [1] was 12.2% and the percent response (vesicle binding) [1] was 354% (inactive). The percent response (vesicle binding) (response, at 7.7 µM) was 425%.
In the case of `O=C(c1ccc(N2C(=O)C3CC=C(Cl)CC3C2=O)cc1)N1CCCCC1` (configuration not stated), the double positive events (at 7.7 µM) is reported as 19.3%, the double positive events [1] is reported as 5.2% and the percent response (vesicle binding) [1] is reported as 56.9% (active). It also gave a percent response (vesicle binding) (response, at 7.7 µM) of 195%.
With `Cc1ccc(C(=O)OCC(=O)NC2CCCCC2)o1` the double positive events (at 7.7 µM) was 35.5%, the double positive events [1] was 14% and the percent response (vesicle binding) [1] was 244% (inactive). It also gave a percent response (vesicle binding) (response, at 7.7 µM) of 265%.
In the case of `COc1cccc(-c2ccc(NC(=O)C3CCCN(Cc4cc(C)[nH]n4)C3)cc2)c1` (configuration not stated), the double positive events (at 7.7 µM) is reported as 11.6%, the double positive events [1] is reported as 32.2% and the percent response (vesicle binding) [1] is reported as 350% (inactive). It also gave a percent response (vesicle binding) (response, at 7.7 µM) of 192%.
For `COc1ccc([C@H]2CC(=O)C=C(c3c(C)cc(C)cc3C)C2)cc1`, the double positive events (at 7.7 µM) was 12.5%, the double positive events [1] was 5.7% and the percent response (vesicle binding) [1] was 49.9% (active). For the same compound, the percent response (vesicle binding) (response, at 7.7 µM) was 132%.
With `COc1ccc([C@H]2CC(=O)C=C(c3ccc4c5c(cccc35)CC4)C2)cc1` the double positive events (at 7.7 µM) was 6.5%, the double positive events [1] was 29.8% and the percent response (vesicle binding) [1] was 626% (inactive). For the same compound, the percent response (vesicle binding) (response, at 7.7 µM) was 271%.
For `CCCN1CCN(CCCNC(=O)c2cc3c(s2)-c2ccccc2OC3)CC1`, the double positive events (at 7.7 µM) was 22.7%, the double positive events [1] was 9.3% and the percent response (vesicle binding) [1] was 171% (inactive). For the same compound, the percent response (vesicle binding) (response, at 7.7 µM) was 229%.
For `COc1cc2c(-c3cc(F)cc(F)c3)c(-c3ccsc3)oc(=O)c2cc1OC`, the double positive events (at 7.7 µM) was 37.8%, the double positive events [1] was 28.1% and the percent response (vesicle binding) [1] was 275% (inactive). For the same compound, the percent response (vesicle binding) (response, at 7.7 µM) was 271%.
With `O=C(O)c1ccc(N2C(=O)CC(SC(=Nc3ccccc3)Nc3ccccc3)C2=O)cc1` (configuration not stated) the double positive events (at 7.7 µM) was 19.3%, the double positive events [1] was 18.5% and the percent response (vesicle binding) [1] was 276% (inactive). It also gave a percent response (vesicle binding) (response, at 7.7 µM) of 663%.
For `Cn1c(SCC(=O)Nc2ccc3cn[nH]c3c2)nnc1-c1cccs1`, the double positive events (at 7.7 µM) was 12.5%, the double positive events [1] was 17.2% and the percent response (vesicle binding) [1] was 146% (inactive). The percent response (vesicle binding) (response, at 7.7 µM) was 160%.
